Among the data in PubChem BioAssay (NCI) are growth values, retold here.

Molecules are shown by their SMILES. Compounds without any hit were thinned out: in the full panel of roughly 83,000, 20% have a hit.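 Plates (96-well) were seeded with cells, treated with compound at one concentration, and incubated for 48 hours before percent growth was determined.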 A number with no mark means an inactive call. Active and inactive are the calls of the source. The calls were made as follows: active = growth percent below 10; inactive = the rest.

Some test systems named below: T-47D breast; BT-549 breast; MDA-MB-435 melanoma; MCF7 breast; HCT-116 colon; KM12 colon; SW-620 colon; HCC-2998 colon.
Holding throughout (assay): NCI-60 one-dose screen, 48 h (100 = growth as untreated, 0 = no growth, -100 = all killed)
Common to all, as to settings: 10 µM unless noted

As for `O=C(NC1CCCCC1)c1ccc(Nc2ncnc3c2cnn3-c2ccccc2)cc1`, the growth was 76.8% with T-47D breast; 59.8% in the experiment with BT-549 breast; 81.2% in the experiment on MDA-MB-435 melanoma; 82.8% in the experiment on MCF7 breast; 37.6% in the experiment with HCT-116 colon; 88.5% with KM12 colon.
Regarding `COc1cnc2c(c1)C(=O)c1c-2n(CCCn2ccnc2)c(=O)c2cc(F)ccc12`, the growth with T-47D breast was -9.74% (active); in the experiment with BT-549 breast it was -11.2% (active); in the experiment on SW-620 colon it was -45.2% (active); in the experiment with MCF7 breast it was 0.795% (active); in the experiment on HCT-116 colon, -49.9% (active); with HCC-2998 colon, 4.65% (active). Also, the growth in the experiment with KM12 colon was 0.0466% (active).
As to `C[C@H]1C(=O)N2c3ccccc3[C@@]3(O)C[C@@H](n4cnc5ccccc5c4=O)C(=O)N1[C@@H]23`, the growth is 99.1% with T-47D breast; 103% with BT-549 breast; 107% in the experiment with SW-620 colon; 98.9% in the experiment on MCF7 breast; 93.8% with HCT-116 colon; 98.5% with HCC-2998 colon. The growth with KM12 colon was 113%.
`COc1cccc(C=Nc2cc(C(C)C)c(O)cc2C)c1O`: the growth was 51.7% in the experiment with T-47D breast; 101% in the experiment on BT-549 breast; 105% with SW-620 colon; 92.5% in the experiment with MCF7 breast; 99.1% in the experiment with HCT-116 colon; 115% in the experiment with HCC-2998 colon. Also, in the experiment on KM12 colon, the growth is 109%.
Regarding `CCN(CC)c1ccc(N=C2C=CC(=O)C=C2NC(C)=O)cc1`, the growth was 82.5% in the experiment on T-47D breast; 109% in the experiment on BT-549 breast; 124% in the experiment with MDA-MB-435 melanoma; 82.6% with MCF7 breast; 97.9% with HCT-116 colon; 98.6% with KM12 colon.
Consider `O=C1/C(=C/c2ccccc2O)C(=S)SN1Cc1ccco1`, for which the growth was 54.2% in the experiment on T-47D breast; 93.5% in the experiment with BT-549 breast; 108% in the experiment with SW-620 colon; 15.7% in the experiment on MCF7 breast; 87.1% in the experiment with HCT-116 colon; 108% in the experiment with HCC-2998 colon. In the experiment on KM12 colon, the growth is 69.5%.
Turning to `Cc1sc2nc(NCCc3cccs3)[nH]c(=O)c2c1C`, the growth in the experiment with T-47D breast is 74.6%; in the experiment with BT-549 breast it was 74.7%; with SW-620 colon, 96.4%; in the experiment on MCF7 breast, 87.3%; with HCT-116 colon it was 71%; in the experiment with HCC-2998 colon, 101%. In the experiment on KM12 colon, the growth was 92.6%.
As for `CCCCCCCSc1ncnc2[nH]ncc12`, the growth is 51.9% with T-47D breast; 88.4% with BT-549 breast; 61.9% with SW-620 colon; 81.7% with MCF7 breast; 62.7% in the experiment on HCT-116 colon; 119% with HCC-2998 colon. The growth in the experiment with KM12 colon is 83.2%.
For the compound `C[C@@H]1C[C@@H]([C@@H](CC2CC(=O)NC(=O)C2)OC(=O)CC(=O)c2ccccc2)C(=O)[C@@H](C)C1`, the growth with T-47D breast is -2.63% (active); in the experiment with BT-549 breast it was 14.6%; in the experiment with MDA-MB-435 melanoma it was 11.6%; in the experiment with MCF7 breast it was 14.7%; in the experiment on HCT-116 colon, 5.68% (active); with KM12 colon, 12%.
Take `Cc1cc(Br)c(C)cc1Br`: the growth in the experiment with T-47D breast is 92.5%; with BT-549 breast it was 99.9%; in the experiment on SW-620 colon, 108%; in the experiment on MCF7 breast it was 98.2%; in the experiment on HCT-116 colon it was 99.1%; in the experiment on HCC-2998 colon it was 115%. The growth in the experiment on KM12 colon is 103%.
`Cc1cc(=O)oc2cc(OCCn3c(C)nn(-c4ccc(Cl)cc4)c3=O)ccc12`: the growth in the experiment with T-47D breast is 47.4%; with BT-549 breast it was 56.7%; in the experiment on MDA-MB-435 melanoma it was -38.6% (active); with MCF7 breast, 15.8%; with HCT-116 colon, 15.1%; with HCC-2998 colon, 46.7%. For the same compound, in the experiment with KM12 colon, the growth is 31.4%.
For the compound `N#Cc1c(NC(=O)c2ccco2)[n+]([O-])c2cc(Cl)c(Cl)cc2[n+]1[O-]`, the growth in the experiment on T-47D breast is 112%; in the experiment with BT-549 breast, 94.4%; with SW-620 colon, 119%; in the experiment on MCF7 breast it was 87.8%; in the experiment with HCT-116 colon, 105%; in the experiment on HCC-2998 colon, 109%. Besides, the growth in the experiment with KM12 colon is 131%.
On to `CC(C)C[C@H](NC(=O)/C=C/Cn1ccc2ccccc2c1=O)B(O)O`, for which the growth was 17.6% in the experiment on T-47D breast; 27.9% in the experiment on BT-549 breast; 24.6% with SW-620 colon; 26.5% in the experiment with MCF7 breast; 16.2% with HCT-116 colon; 62.5% in the experiment on HCC-2998 colon. Further, the growth with KM12 colon was 37.8%.
With `O=CN1N=C(c2ccc(Nc3ccnc4cc(Cl)ccc34)cc2)CC1c1ccc(Cl)cc1` (stereo not drawn), the growth in the experiment with T-47D breast is 23.1%; in the experiment with BT-549 breast, 55.3%; with MDA-MB-435 melanoma, -19.6% (active); in the experiment with MCF7 breast it was 18.4%; with HCT-116 colon, 11.7%; in the experiment with HCC-2998 colon, -20.4% (active). Besides, the growth with KM12 colon is 9.13% (active).
On to `COc1cc(/C(Cl)=C/C=C/C(=O)c2c(C)[n+]([O-])c3ccc(Cl)cc3[n+]2[O-])cc(OC)c1OC`, for which the growth with T-47D breast is 22.3%; in the experiment with BT-549 breast it was 36.5%; with SW-620 colon, 1.65% (active); with MCF7 breast, 0.61% (active); with HCT-116 colon, 2.9% (active); with HCC-2998 colon, 83.2%. Further, in the experiment with KM12 colon, the growth is 33%.
Turning to `O=C(Nc1nc2c(C(F)(F)F)cccc2s1)c1cc(Cl)ccc1O`, the growth in the experiment with T-47D breast was -1.67% (active); with BT-549 breast, -13.4% (active); in the experiment on MDA-MB-435 melanoma, 5.71% (active); in the experiment with MCF7 breast, 7.63% (active); with HCT-116 colon it was -1.3% (active); in the experiment on HCC-2998 colon, 19.3%. Also, the growth with KM12 colon was 10.5%.
As to `CNNc1ncnc2c1cnn2-c1ccc(S(N)(=O)=O)cc1`, the growth with T-47D breast was 98.2%; with BT-549 breast, 109%; in the experiment with SW-620 colon it was 98.6%; in the experiment on MCF7 breast, 104%; in the experiment on HCT-116 colon it was 100%; with HCC-2998 colon it was 99.3%. Also, in the experiment on KM12 colon, the growth was 91.9%.
Consider `Cc1cc(C)c(C(=O)c2cccs2)c(C)c1`, for which the growth in the experiment on T-47D breast is 102%; with BT-549 breast it was 109%; in the experiment with SW-620 colon, 107%; in the experiment with MCF7 breast it was 99%; in the experiment with HCT-116 colon, 101%; with HCC-2998 colon, 106%. In addition, in the experiment on KM12 colon, the growth is 110%.
